Source: PubChem BioAssay (NCI)
The panel holds about 83,000 compounds, 20% with a hit somewhere; the sample as a whole holds those more often.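 The test compound was applied at a single concentration to cells in 96-well plates for 48 hours, and percent growth was recorded.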 Unmarked numbers belong to inactive results. Calls of active or inactive are those of the source. Rule for the calls: active = growth percent below 10; inactive = the rest.

Legend:
Experiment in all cases: NCI-60 one-dose screen, 48 h (100 = growth as untreated, 0 = no growth, -100 = all killed)
Settings in all cases: 10 µM unless noted
SK-MEL-2 melanoma = system: SK-MEL-2 melanoma
EKVX NSCLC = system: EKVX NSCLC
SN12C renal = system: SN12C renal
UO-31 renal = system: UO-31 renal
TK-10 renal = system: TK-10 renal
ACHN renal = system: ACHN renal
CAKI-1 renal = system: CAKI-1 renal
CCRF-CEM leukemia = system: CCRF-CEM leukemia
MOLT-4 leukemia = system: MOLT-4 leukemia
SR leukemia = system: SR leukemia
OVCAR-8 ovarian = system: OVCAR-8 ovarian
OVCAR-5 ovarian = system: OVCAR-5 ovarian
OVCAR-4 ovarian = system: OVCAR-4 ovarian
IGROV1 ovarian = system: IGROV1 ovarian
OVCAR-3 ovarian = system: OVCAR-3 ovarian
HS 578T breast = system: HS 578T breast
NCI/ADR-RES ovarian = system: NCI/ADR-RES ovarian
RPMI-8226 leukemia = system: RPMI-8226 leukemia
SK-OV-3 ovarian = system: SK-OV-3 ovarian

Compound | growth (SK-MEL-2 melanoma) | growth (EKVX NSCLC) | growth (SN12C renal) | growth (UO-31 renal) | growth (TK-10 renal) | growth (ACHN renal) | growth (CAKI-1 renal) | growth (CCRF-CEM leukemia) | growth (MOLT-4 leukemia) | growth (SR leukemia) | growth (OVCAR-8 ovarian) | growth (OVCAR-5 ovarian) | growth (OVCAR-4 ovarian) | growth (IGROV1 ovarian) | growth (OVCAR-3 ovarian) | growth (HS 578T breast) | growth (NCI/ADR-RES ovarian) | growth (RPMI-8226 leukemia) | growth (SK-OV-3 ovarian)
N=C(N)c1ccc(-c2ccc(-c3ccc(Cl)c(Cl)c3)o2)cc1 | 102% | 69.8% | -81% (active) | -69.1% (active) | 76% | -70.7% (active) | 53% | -24.9% (active) | -31% (active) | -14.5% (active) | 1.38% (active) | 39.9% | -13.1% (active) | -64.6% (active) | -42.2% (active) | 70.9% | 35.1% |  | 
O=C1c2cccc3c(-c4ccc(-c5nc6c7ccccc7c7ccccc7c6[nH]5)cc4)ccc(c23)C(=O)N1CCN1CCNCC1 | 105% | 97% | 93.4% | 94.2% | 104% | 71.7% | 91.4% | 37.5% | 53.4% | 5.99% (active) | 20.2% | 108% | -23.2% (active) | 72.4% | 91.5% | 108% | 57.8% |  | 
O=C(NCCN1CCC(O)CC1)c1cc2c(o1)C(=O)c1ccccc1C2=O | -66.1% (active) | -76.8% (active) | -88.1% (active) | -98.9% (active) | -91.8% (active) | -89.2% (active) | -97.1% (active) | 2.16% (active) | -4.13% (active) | 13.4% | -48.8% (active) | -84.7% (active) | -94.1% (active) | -83.8% (active) | -75.1% (active) | -27.4% (active) | -26.3% (active) |  | 
CN1C(=O)CCC(N2C(=O)c3cccc(NCCOCCOCCNC(=O)c4cc5c(o4)C(=O)c4ccccc4C5=O)c3C2=O)C1=O (stereo not drawn) | 6.39% (active) | 9.9% (active) | -86.2% (active) | -52.6% (active) | 32.4% | 8.82% (active) | -0.721% (active) | 18.4% | 11.1% | 7.99% (active) | 2.72% (active) | -85.5% (active) | -95.3% (active) | -20.1% (active) | -44.7% (active) | -22.8% (active) | 45.1% |  | 
Nc1nc(Nc2ccc(Cl)cc2)nn1S(=O)(=O)c1ccc(-c2ccc(F)cc2)cc1 | 107% | 81.5% | 83.2% | 57.2% | 97.3% | 81.8% | 59.8% | 95.1% | 74.5% | 85.5% | 83.8% | 85.7% | 89.4% | 76.2% | 92.1% | 79.6% | 83.3% |  | 
C[C@H]1[C@H](C)CC[C@]2(C(=O)N3CCN(C)CC3)CC[C@]3(C)C(=CC[C@@H]4[C@@]5(C)C/C(=C/c6cccnc6)C(=O)C(C)(C)[C@@H]5CC[C@]43C)[C@H]12 | -82.6% (active) | -81.5% (active) | -95.3% (active) | -92.5% (active) | -97.4% (active) | -94.4% (active) | -42.5% (active) | -51.7% (active) | -51.9% (active) |  | -76.2% (active) | -77.8% (active) | -24.9% (active) | -69.2% (active) | -93.2% (active) | -30.7% (active) | -75.1% (active) | -59.3% (active) | -89.5% (active)
CCn1c(Sc2nnc(NC(=O)CCN3CCCC3)s2)nc2c1c(=O)n(C)c(=O)n2C | 108% | 99.3% | 96.8% | 88.7% | 104% | 100% | 94.6% | 103% | 108% | 111% | 103% | 98.3% | 105% | 115% | 109% | 100% | 109% |  | 
O=C1Nc2ccc(Cl)cc2/C1=N/N=C/c1c[nH]c2ccccc12 | 66.3% | 22.6% | 80.5% | 40.9% | 75.8% | 49.8% | 28.9% | 85.7% | 92.1% | 75.2% | 76% | 89.8% | 67.8% | 42.7% | 76.5% | 22% | 98.1% |  | 
COc1ccc(C(=O)/C=C/C23c4ccccc4C(c4ccccc42)C2C(=O)NC(=O)C23)cc1 (stereo not drawn) | 103% | 87.5% | 86.9% | 72.6% | 114% | 95.4% | 90.7% | 89.8% | 87.3% | 75.5% | 88.3% | 91.4% | 88.5% | 98.8% | 95.9% | 77.6% | 90.1% |  | 
O[C@H]1CO[C@H]2[C@@H]1OC[C@@H]2Oc1ccc(Nc2ccnc(Nc3ccc(O[C@H]4CO[C@H]5[C@@H]4OC[C@@H]5O)c(Cl)c3)n2)cc1Cl | 4.23% (active) | 25.2% | -2.74% (active) | 6.06% (active) | 28.5% | 20.3% | 27.3% | 7.39% (active) | 5.65% (active) | 12.2% | 7.77% (active) | 27.6% | 19.8% | -2.78% (active) | 13.6% | -2.86% (active) | 74.1% |  | 19.1%
CS(=O)(=O)c1ccc(-c2[nH]c3ccc(F)cc3c2/C=N/O)cc1 | 94.9% | 98.4% | 99.1% | 82.5% | 99.4% | 97% | 81.4% | 92.9% | 92.9% |  | 90.3% | 91.4% | 97.1% | 89.9% | 99.8% | 92.2% | 107% | 90.4% | 69.8%
N=C(N)c1ccc(-c2ccc(/C=C/c3ccccc3)s2)cc1 | 102% | 71.2% | -31.8% (active) | 63.1% | 98.5% | -5.84% (active) | 32.5% | 1.58% (active) | -21% (active) | 1.05% (active) | 8.3% (active) | 13.1% | -24.8% (active) | -62.6% (active) | -25.5% (active) | 57.4% | -12.5% (active) |  | 
O=C1Nc2ccccc2/C1=N/N=C/c1c[nH]c2ccccc12 | 55.5% | 21.8% | 73.8% | 26.4% | 78.4% | 48.3% | 17.8% | 83.3% | 71.8% | 67% | 70.4% | 81.6% | 59.9% | 35.7% | 69.5% | 15% | 91% |  | 
C=C1C(=O)O[C@H]2[C@H]1CC/C(COC(=O)/C=C\C(=O)NCc1ccc(Cn3c(=O)sn(-c4ccc(Cl)cc4)c3=O)cc1)=C\CC[C@@]1(C)O[C@@H]21 | -64.7% (active) | -74.8% (active) | -96.1% (active) | -100% (active) | -85.1% (active) | -100% (active) | -69.9% (active) | -22.9% (active) | -36.7% (active) | -46.3% (active) | -12% (active) | -86.2% (active) | -78.4% (active) | -99.5% (active) | -97.6% (active) | -18.2% (active) | -6.62% (active) |  | 52.4%
COc1cc(-c2ccc(-c3ccc(C(=N)N)nc3)s2)cc(OC)c1OC | 89.3% | 89.9% | 66.6% | 70.5% | 102% | 47.1% | 95.9% | 10.9% | 23.8% | 6.31% (active) | 57.2% | 81% | 60.9% | 62.5% | -41.9% (active) | 64.4% | 78.6% |  | 
O=C1CCC(N2C(=O)c3cccc(NCCCC4CCN(CCNC(=O)c5cc6c(o5)C(=O)c5ccccc5C6=O)CC4)c3C2=O)C(=O)N1 (stereo not drawn) | -46.4% (active) | -61.8% (active) | -95.4% (active) | -72.9% (active) | -70.6% (active) | -92.4% (active) | -26.4% (active) | 21% | 21.8% | 14.5% | 6.28% (active) | -98% (active) | -99.3% (active) | -50.3% (active) | -90.9% (active) | -25.8% (active) | 20.4% |  | 
NS(=O)(=O)Oc1ccc(NC(=O)C23CC4CC(CC(C4)C2)C3)cc1Cl | 99.9% | 93% | 90.6% | 63.4% | 100% | 96.1% | 89% | 73.6% | 82.3% | 99% | 98.4% | 101% | 83.9% | 95.9% | 103% | 95.5% | 93.6% |  | 
